In all, about 48,000 compounds went through this assay and about 13,000 (27%) showed an effect of 50% or more. The list shows a part of the results.
Test system: Wolbachia pipientis
Assay: Anti-Wolbachia Cell-Based Screen
Type: functional
Design: scale not given: in the data most compounds retested in dose-response had high values
Conditions: 5 µM

| SMILES | Percent Effect [%] |
| --- | --- |
| CC(C)N(C)C(=O)C1CSCN1S(=O)(=O)c1ccccc1F (configuration not stated) | 0.8894 |
| CC(C)C(=O)N1CCCC(Cc2ncccn2)C1 (configuration not stated) | 110.8 |
| CN(c1ccccc1)c1ccc(CC2CCCN(CCO)C2)nn1 (configuration not stated) | 94.33 |
| CC1(C)CC1C(=O)NS(=O)(=O)Cc1cc(-c2ccccc2)no1 (configuration not stated) | -6.027 |
| COC(C)(C)CC(C)NC(=O)NC1CCN(Cc2ccccn2)CC1 (configuration not stated) | 2.912 |
| CCc1c(C)nc2n(c1=O)CC(C(=O)Nc1sccc1C(=O)OC)CS2 (configuration not stated) | 119.9 |
| Cc1nc(N(C)C)nc(C)c1NC(=O)c1ccco1 | 16.89 |
| CCC(CC)CNCC1(S(C)(=O)=O)CCOCC1 | -4.414 |
| CCOc1ccc(CN(CCOC)C(=O)c2ccncc2Cl)cc1 | 0.1724 |
| O=C(c1ccsc1)N1CCC(Nc2cccnn2)CC1 | 95.56 |
| CCSCCC(=O)N1CCc2[nH]nc(COc3ccccc3)c2C1 | 89.78 |
| Cc1cc(C)c(C(=O)NC2CCN(c3ncccc3C#N)CC2)c(=O)[nH]1 | 4.704 |
| O=C(C1SCCc2sccc21)N1CC(O)C1 (configuration not stated) | -8.874 |
| CSCC(C)(O)CNC(=O)c1ccc(F)cc1Br (configuration not stated) | -10.01 |
| Cn1cc(CN2CCCN(CCCc3ccccc3)CC2)cn1 | 4.066 |
| CN(C)CCN1CCC2(CCN(C(=O)c3cccnc3)CC2)C1=O | 114 |

| SMILES | Percent Effect [%] |
| --- | --- |
| CCC(=O)N1CCCC(c2cc(Nc3ncccn3)nc(C)n2)C1 (configuration not stated) | -9.589 |
| CN(CC(=O)NC(Cc1ccccc1)C1CCCC1)S(C)(=O)=O (configuration not stated) | 1.289 |
| CCc1cnc(CNC(=O)N2CCCC(c3ncc[nH]3)C2)s1 (configuration not stated) | -16.47 |
| Cc1ccc(C)c(Oc2ccc(CNC(=O)C3CCC(=O)N3)cn2)c1 (configuration not stated) | -2.356 |
| NC(=O)C(NC(=O)COCCc1ccccc1)c1ccccc1F (configuration not stated) | -15.69 |
| Cc1sc2c(C3CCNCC3)nc(Nc3cccc(F)c3)n2c1C.Cl | 83.53 |
| O=C(c1ccc2nncn2c1)N1CCSC2(CCCCC2)C1 | -6.872 |
| CCC(=O)N1CCC2(CCN(Cc3cccc(F)c3)CC2)CC1.O=C(O)C(F)(F)F | -2.197 |
| CC1(C)OC(=O)N(CC(=O)N2CCC(c3ccccc3F)C2)C1=O (configuration not stated) | 96.35 |
| CC(C)COC1CC2(CCN(Cc3nccn3C)CC2)C1.O=C(O)C(F)(F)F | -0.08907 |
| Cn1cc(CN2CCc3ncn(C)c3C2COCc2ccccc2)cn1 (configuration not stated) | 0.114 |
| Cn1ccc(C(=O)N2CCCC2c2ccc3c(c2)OCCO3)cc1=O (configuration not stated) | 4.386 |
| COCCNC(=O)C1CN(Cc2ccncc2)Cc2ccnn2C1.O=C(O)C(F)(F)F.O=C(O)C(F)(F)F.O=C(O)C(F)(F)F (configuration not stated) | 13.9 |
| COc1ccc(CNCC2CCN(CC(C)O)CC2)c2ccccc12 (configuration not stated) | -9.036 |
| O=C1COc2cc(C(=O)NS(=O)(=O)c3ccccc3F)ccc2N1 | -1.273 |
| CCO[C@@H]1CO[C@@]2(CCCN(C(=O)COc3ccccc3OC)C2)C1 | -3.938 |

Reference: ChEMBL document CHEMBL3988442, “University of Dundee, Small-Polar-MMV Screening Library” (2021)
